# High-throughput results deposited in PubChem BioAssay by National Center for Advancing Translational Sciences (NCATS).
# Rows were chosen to be rich in hits. Some 0.51% of all compounds tested hit in one or more screens of this group.
# Epigenetic derep: epigenetic control regulation, reporter derepression | murine LDR cells, GFP reporter derepression, 30 h | Potency, µM (titrated, usually from 53.9 µM), without a hit: at the top dose GFP activation, hits mostly activators | actives 0.2% (n = 280,000) | AID 1865; also: % of control where 0% means no effect; nearly all actives have a fitted effect of over 60% in size
#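 Murine LDR cells carrying a silenced, genomically integrated CMV-driven GFP reporter were exposed to compound for 30 hours at 37 C. After PBS washes, GFP-positive cells (20–120 um objects) were counted by laser-scanning microplate cytometry.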
# Vif-A3F inh: blocks the Vif interaction with APOBEC3F | HeLa A3F-eYFP + Vif (tagged APOBEC3F with the HIV-1 protein that degrades it), YFP fluorescence increase | actives 0.2% (n = 390,000) | Potency, µM (titrated, usually from 46.1 µM), without a hit: at the top dose activity, negative = active; also: % of control where 0% means no effect; nearly all actives have a fitted effect of over 65% in size
#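 HeLa cells stably expressing A3F-eYFP plus Vif, plated and incubated overnight at 37 deg C, then exposed to compounds overnight at 37 deg C. Blocked degradation read as raised yellow fluorescence (Ex 488/Em 500-530).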
# Vif-APOBEC3G blk: Vif-A3G binding inhibition | HeLa A3G-eYFP + Vif (tagged APOBEC3G with the HIV-1 protein that degrades it), YFP fluorescence, overnight | Potency, µM (highest dose often 46.1 µM), for inactives: at the top dose activity, negative = active, usual class: inhibitors | actives 0.076% (n = 410,000) | AID 602310; also: % is scaled to controls: 0 for no effect and ±100 for the full control effect; nearly all actives have a fitted effect of over 60% in size
# Target sequence (Q9HC16 whole entry, looked up): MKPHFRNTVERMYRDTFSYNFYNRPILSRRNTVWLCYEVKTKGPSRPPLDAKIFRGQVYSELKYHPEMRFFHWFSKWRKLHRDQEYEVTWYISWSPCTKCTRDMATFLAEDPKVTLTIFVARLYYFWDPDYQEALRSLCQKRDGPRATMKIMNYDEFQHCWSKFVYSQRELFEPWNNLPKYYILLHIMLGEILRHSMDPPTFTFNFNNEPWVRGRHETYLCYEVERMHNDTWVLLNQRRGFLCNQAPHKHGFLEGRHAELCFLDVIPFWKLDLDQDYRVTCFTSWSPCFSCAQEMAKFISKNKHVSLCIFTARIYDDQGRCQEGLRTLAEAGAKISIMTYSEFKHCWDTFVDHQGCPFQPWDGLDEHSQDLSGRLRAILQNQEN
#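 HeLa cells stably expressing Vif and C-terminally eYFP-tagged A3G, seeded overnight at 37 deg C, then exposed to compound by pintool overnight at 37 deg C. Rise in yellow fluorescence (Ex 488/Em 500-530, Acumen) marks blocked Vif-driven A3G degradation.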
# PINK1 expr mod: modulators of PINK1 expression; PINK1 immunofluorescence, high-content cytometry, 24 h; Potency, µM (titrated, usually from 76.6 µM), for the others: top-dose activation (PINK1 increase), hits mostly activators; actives 0.2% (n = 410,000); AID 624263; active = well fitted activation curve with a large enough effect; inconclusive = small, poorly fitted or top-dose-only effect; cell line not stated here; also: % of control where 0% means no effect; nearly all actives have a fitted effect of over 65% in size
#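 Fluorescence from anti-PINK1 antibody, together with nuclear and cell stains, was scanned on a laser-scanning cytometer. Before staining, stable-line cells were incubated 24 hours with compounds at 5 concentrations; primary antibody 12 h at 10 degrees C.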
# Starred values were filed as active, the others as inactive; ? = inconclusive; · = no result given. Unless noted, calls follow the shape of the dose curve; as a rule, active = well fitted curve in the direction sought with a large enough effect; inconclusive = small, poorly fitted or top-dose-only effect, or another doubt; inactive = no such curve, though single readings can be large; an effect the other way counts as inactive or inconclusive. Potency is read from the fitted curve at half-maximal effect.
SMILES,Epigenetic derep,Vif-A3F inh,Vif-APOBEC3G blk,PINK1 expr mod
O=[N+]([O-])c1ccc2c(c1)Cc1cc(O)ccc1-2,·,-2%,-3%,-1%
Oc1ccc(Cl)cc1Cc1ccccc1,·,-6%,-10%,11%
CCN(CC)c1ccc(/C=C/[N+](=O)[O-])cc1,15%,25µM*,?,8%
CCN1C(=O)/C(=C/c2ccc(N(CC)CC)cc2OC)C(=O)NC1=S,9%,7.9µM*,0%,0%
CCN(CC)c1ccc(/C=C2\C(=O)NC(=S)N(c3ccc(OC)cc3OC)C2=O)o1,·,11µM*,-30%,0%
CS(=O)(=O)c1ccc(C2=C(CNC(=O)c3cccnc3)[C@H]3CC[C@@H](C2)N3Cc2ccco2)cc1,·,0%,2%,0%
O=C(c1ccccc1)c1cn(CC(=O)N2CCCC2)c2ccccc12,3%,-9%,0%,3%
COc1ccccc1/C=C1\C(=O)NC(=S)N(c2ccccc2)C1=O,·,-6%,0%,1%
Cc1cc(O)c2c(c1)C(=O)C13C(=C2O)C(=O)[C@H]2[C@@H](O)[C@@H]1[C@H]1[C@H](O)[C@@H]3C(=O)C3=C(O)c4c(O)cc(C)cc4C(=O)C312 (some centres not stated),·,?,?,28µM*
COc1ccc(N2C(=O)/C(=C/c3ccc(N(C)C)o3)C(=O)NC2=S)cc1,·,?,-22%,-2%
C=C1C2CCC3[C@@](CC[C@@H]4C(C(=O)O)CC(OC5OC(CO)C(OS(=O)(=O)O)C(OS(=O)(=O)O)C5OC(=O)CC(C)C)C[C@]34C)(C2)C1O (some centres not stated),1%,·,·,·
